PubChem BioAssay AID1053197 (The Scripps Research Institute Molecular Screening Center, 2014)
Among all 370,000 compounds or so, about 2,600 (0.7%) were called active.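 The calls were made as follows: active = inhibition above a cutoff: mean of compounds within the control limits plus 3 SD of those (cut at about 17% in these data); inactive = the rest.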 For the sample, actives were picked, then their nearest neighbours and some compounds at random.

Target: Sialate O-acetylesterase (Homo sapiens) (UniProt Q9HAT2)
Assay: blockers of sialate O-acetylesterase activity-probe labeling – biochemical, fluorescence polarization, FP-Rh probe, 1536-well HTS, primary screen (AID 1053197);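 also: 0% = plate median of compound wells and 100% = probe without SIAE protein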
Conditions: SIAE FP-Rh probe binding, at 9.66 µM, hits give high values

Sequence of Sialate O-acetylesterase (Homo sapiens) (Q9HAT2 whole entry, looked up): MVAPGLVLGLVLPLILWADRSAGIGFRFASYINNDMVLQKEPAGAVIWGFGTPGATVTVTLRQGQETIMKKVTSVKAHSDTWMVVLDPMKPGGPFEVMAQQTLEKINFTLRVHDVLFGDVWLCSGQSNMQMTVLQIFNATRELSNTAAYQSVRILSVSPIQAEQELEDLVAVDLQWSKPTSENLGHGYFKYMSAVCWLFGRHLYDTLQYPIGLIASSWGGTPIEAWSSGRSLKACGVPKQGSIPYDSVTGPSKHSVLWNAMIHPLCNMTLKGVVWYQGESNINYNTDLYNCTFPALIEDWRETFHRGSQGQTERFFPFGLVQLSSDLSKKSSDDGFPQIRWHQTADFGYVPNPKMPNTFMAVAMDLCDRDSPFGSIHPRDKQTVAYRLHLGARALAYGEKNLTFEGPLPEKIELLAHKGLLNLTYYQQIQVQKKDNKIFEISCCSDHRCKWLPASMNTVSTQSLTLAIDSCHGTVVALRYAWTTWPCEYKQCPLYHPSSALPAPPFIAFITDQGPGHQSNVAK

inhibition, inactive:
Cc1nc(N2CCOCC2)sc1C(=O)NN 4.29%
CC(C)c1cc(C(=O)N/N=C/c2ccoc2)c(O)c(C(C)C)c1 -13.5%
Cc1c(C(C)c2ccccc2O)[nH]c2ccccc12 (configuration not stated) 3.42%
FC(F)(F)c1cccc(NC(=S)OC2CCC23CCC(c2ccccc2)CC3)c1 (configuration not stated) -8.64%
COc1ccc(CSc2nnc(SCC(=O)Nc3ccccc3C(F)(F)F)s2)cc1 2.74%
O=[N+]([O-])c1cc([N+](=O)[O-])c2cccnc2c1O 0.23%
O=S1(=O)c2ccc(Br)cc2OC[C@H](Cc2ccccc2)N1Cc1cn(Cc2ccccc2)nn1 3.61%
CCCCC(=O)N[C@@H]1CC[C@@]23CCCN2C(=O)CCC[C@H]3[C@H]1C -5.34%
COc1cc(C(=S)NC2CCCCC2)ccc1O 2.61%
O=C(OCc1nc2ccccc2[nH]1)C1CCCCC1 0.98%
COc1ccc(CN2C(=O)N3Cc4cc(OC)ccc4C3CS2(=O)=O)cc1 (configuration not stated) -3.42%
C=CCN1[C@H](CC(C)C)COc2cccc(N3CCCC3)c2S1(=O)=O 6.71%
CC1(C)CC(=O)C(N=Nc2ccc(S(=O)(=O)N3CCCCCC3)cc2)=C(O)C1 -6.58%
C=CCN1C(=O)[C@@H](CC(=O)NCCCOCCCC)[C@]2(C(=O)OCC)CCCCC/C=C/12 -0.48%
C=CCN1[C@@H](Cc2ccccc2)COc2cccc(N3CCSCC3)c2S1(=O)=O -1.03%
O=C(NC1CCCCN(Cc2cccc(C(F)(F)F)c2)C1=O)c1ccccc1I (configuration not stated) 8.59%
O=C(c1ccccc1)c1ccc(-c2ccccc2C(=O)NC2CCCCN(Cc3ccc(Cl)cc3)C2=O)cc1 (configuration not stated) 1.39%
COc1ccc2[nH]c3c(C)c4cc[n+](C)cc4c(C)c3c2c1 3.4%
O=C(NCCC1=CCCCC1)C1CCN(S(=O)(=O)c2ccc(Cl)s2)CC1 -2.35%
O=C1CC[C@@]23CCCN2C(=O)CCC[C@H]3[C@H]1Cc1ccccc1 4.29%
CC(C)C(C#CC1CC1)N(Cc1ccc2c(c1)OCO2)C(N)=NC(=O)/C=C/c1cccc(C(F)(F)F)c1 (configuration not stated) -3.05%
Cc1cc(NS(=O)(=O)c2ccc(NC(=O)CSc3nnc(-c4ccc(C(C)(C)C)cc4)n3Cc3ccco3)cc2)nc(C)n1 -2.29%
COCCN(C(=O)c1ccco1)c1nnc(-c2ccc(OC)cc2)s1 -0.46%
Oc1ccc(/C=C/c2c(F)cccc2F)c2cccnc12 9.1%
COc1ccc(-n2c(SCC(=O)Nc3ccc4c(c3)OCCO4)nnc2-c2ccc(Cl)cc2)cc1 2.64%
CN(C)S(=O)(=O)c1ccc(NC(=O)COC(=O)c2n[nH]c3ccccc23)cc1 -22.8%
COc1ccc(NC(=O)CSc2ccc(-c3ccco3)nn2)c(OC)c1 4.03%
CCn1c(CSc2ncccn2)nnc1SCC(=O)N1c2ccccc2CC1C (configuration not stated) 6.44%
COC(=O)/C(=C1\Oc2ccc(C(C)(C)C)cc2S1)C(F)(F)F 0.75%
COc1cc(/C=C(\C#N)C(=O)Nc2ccc3ccccc3c2)c([N+](=O)[O-])cc1OC -1.47%
COc1ccc(-c2nnc(SCC(=O)c3ccc4c(c3)OCCO4)o2)cc1 -8.81%
Cc1ccc(C)c(NC(=O)CCS(=O)(=O)c2ccccc2)c1 -0.04%
CC(C)(C)c1cnnn1-c1ccc([N+](=O)[O-])cc1 -4.05%
COc1ccc(N)c(C)c1 15.1%
CC(CCN1CCC(C(O)(c2ccccc2)c2ccccc2)CC1)Oc1ccc([N+](=O)[O-])cc1Cl (configuration not stated) 1.3%
COc1cc(C(=O)Nn2c(CC(C)C)nc3ccccc3c2=O)cc(OC)c1OC -1.34%
COc1ccc(C(=O)OCCN(C)C2CN(Cc3cn(Cc4cccc(C)c4)nn3)S(=O)(=O)C2)cc1OC (configuration not stated) -4.69%
CCOC(=O)CNC(=O)CSc1ccc2nnc(-c3cccnc3)n2n1 0.77%
CC(=O)O[C@@]1(C(C)=O)CCC2[C@H]3C=C(C)C4=CC(=O)CC[C@@]4(C)C3CC[C@]21C (some centres not stated) 4.07%
Nc1ncnc2c1ncn2[C@@H]1O[C@H](C(=O)N2CCSC2)[C@@H](O)[C@H]1O 1.67%
C=CCN1C(C(=O)OC)CN(Cc2cn(Cc3ccccc3)nn2)CCS1(=O)=O (configuration not stated) 5.02%
COc1ccc(C#CCNCc2ccc(OC)cc2OC)cc1 3.3%
CCOC(=O)C1=C(C)NC2=C(C(=O)CC(C)(C)C2)C1c1ccc2c(c1)OCO2 (configuration not stated) -1.17%
CCc1ccc(NC(=O)C(C)OC(=O)/C=C/c2cccc([N+](=O)[O-])c2)cc1 (configuration not stated) -4.1%
O=[N+]([O-])c1ccc(N2CCN(c3ccc(F)cc3)CC2)cn1 1.56%
CCOC(=O)c1ccccc1N1C(=O)C2Sc3[nH]c(=O)sc3C(/C=C/c3ccccc3)C2C1=O (configuration not stated) 15.9%
Cc1cc(C)nc(NC(=S)N2CCN(c3ccc(C(F)(F)F)cn3)CC2)c1 -2.17%
Cc1cc2nc3c(=O)[nH]c(=O)nc-3n(C[C@H](O)[C@H](O)[C@H](O)CO)c2cc1C 6.59%
Cc1ccc(-n2c(SCC(=O)Nc3ccc(S(=O)(=O)Nc4nccs4)cc3)nnc2-c2ccccn2)cc1 -6.07%
CNC(=S)N/N=C/c1ccc(OCc2ccccc2)c(Br)c1 -1.33%
CCCC1CCC2(CCCN2CCOC(=O)NCc2ccccc2)CC1 (configuration not stated) -1.37%
COCCCNC(=O)C[C@H]1C[C@@]2(C(=O)OC)C(=C[C@H](C(C)(C)C)O[C@@H]2C)N(Cc2ccc(Cl)cc2Cl)C1=O -5.63%
O=C(NCc1cccs1)C1CCN(S(=O)(=O)c2ccccc2[N+](=O)[O-])CC1 -0.55%
Nn1c(SCC(=O)Nc2cccc3ccccc23)nnc1-c1cc(-c2ccc(F)cc2)n[nH]1 -0.5%
COc1ccc(C2Nc3ccccc3C(=O)N2Cc2cccs2)cc1COc1c(C)cccc1C (configuration not stated) -4.49%
COC(=O)C12C=C3CC(c4ccccc4)=C3C(=O)N1Cc1[nH]c3ccccc3c1C2 (configuration not stated) 5.02%
Cc1c(NS(=O)(=O)c2cccc(C(=O)Nc3ccc(SC(F)F)cc3)c2)c(=O)n(-c2ccccc2)n1C -14%
C=C(C)C#CC(Cc1ccccc1)NCC1CC1 (configuration not stated) 4.41%
COc1ccc(-n2c(SCC(=O)NC3CCCC3)nnc2-c2ccncc2)cc1 6.27%
CSc1ccc(Oc2cccc3c2S(=O)(=O)N([C@H](C)c2ccccc2)C[C@@H](COCc2ccccc2)O3)cc1C -4.88%
O=C1CCC2(CCC(c3ccc(Cl)cc3)CC2)N1CCO (configuration not stated) 6.92%
c1coc(CCNc2ncnc3ccc(-c4ccc5c(c4)OCO5)cc23)c1 -15.4%
C=C1C(C(C)C)N(C)C2=NC(c3ccccc3)CC(=O)N12 (configuration not stated) 6.93%
CC1CN(/C=C/C(=O)C(F)(F)F)CC(C)O1 (configuration not stated) 2.43%
CC(CCN1CCC(C(O)(c2ccccc2)c2ccccc2)CC1)Oc1ccc(C(F)(F)F)cc1 (configuration not stated) 8.83%
COc1ccc(CSc2nnc(-c3cccc(C)c3)n2C)cc1 4.99%
CCOc1cc(N2CCOCC2)c(OCC)cc1NC(=O)C1=NN(c2cccc(C)c2)C(=O)CC1 7.16%

inhibition, active:
O=C1CC(c2ccccc2)=NN1c1ccc([N+](=O)[O-])cc1 19.8%
COc1cccc2c1C(=O)c1c(O)c3c(c(O)c1C2=O)CC(O)(C(C)=NNC(=O)c1ccc(Cl)c(Cl)c1)CC3OC1CC(N)C(O)C(C)O1 (configuration not stated) 62.7%
CCOc1ccc(NC(=O)C/C(C)=N/NC(=O)Cc2cccs2)cc1 21.6%
O=C(NC(=S)Nc1ccc(NC(=O)c2cccs2)cc1)c1ccc([N+](=O)[O-])cc1 26.9%
Cc1ccc(N=C2NC(=O)/C(=C/C=C/c3ccco3)S2)cc1C 27.6%
Cc1ccc2c(c1)C1CN(C)CCC1N2C(=S)Nc1ccc(OC(F)F)cc1 (configuration not stated) 19%
CCOC(=O)C1=C(C)N=C2c3ccccc3C(=O)C2C1c1ccc(Br)cc1 (configuration not stated) 18%
CC(C)(O)C#Cc1ccc(C(=O)N2CCC(C(N)=O)(N3CCCCC3)CC2)cc1 22.5%
COc1ccc2nc(Nc3nc4cc5c(cc4s3)OCCO5)sc2c1 21.1%
C/C=C/c1ccc(OCC(=O)OCC(=O)Nc2c(C)nn(-c3ccccc3)c2C)c(OC)c1 18.3%
C=CCN1C(=O)[C@@H](CC(=O)NCC2CCCCC2)[C@]2(C(=O)OC)CCCCC=C12 20.8%
CCN(CC)CCCC(C)n1c2nc(=O)[nH]c(=O)c-2nc2cc(Cl)ccc21 (configuration not stated) 29.6%
CCOc1cc(N2CCOCC2)c(OCC)cc1NC(=O)COc1cccc2cccnc12 25.5%
COc1ccc(-c2csc(Nc3ccc(O)cc3)n2)cc1 26.2%
COc1cccc(/C=N/Nc2cc(C)nc(-c3ccccc3O)n2)c1O 18.5%
Oc1ccccc1C1=NN(c2ccccc2)C(c2ccccc2)C1 (configuration not stated) 20.5%
COc1ccc(C2C(C(C)=O)=C(O)C(=O)N2CCc2c[nH]c3ccccc23)cc1 (configuration not stated) 18.4%
COc1ccc(NC(=O)/C(N=Nc2cccc(S(=O)(=O)Nc3ccc(SC(F)F)cc3)c2)=C(\C)O)cc1 17.2%
COc1ccc(-c2cc(C(=O)NC(Cc3c[nH]c4ccccc34)C(=O)O)c(C)o2)cc1OC (configuration not stated) 17.2%
O=c1[nH]n(-c2ccc([N+](=O)[O-])cc2)c(=O)c2ccccc12 31.2%
